# The source made the active and inactive calls.
# Columns and labels:
# [1] = target: Albumin (Bos taurus) (UniProt P02769); test: compounds binding labelled BSA control protein – biochemical, small-molecule microarray, Alexa647 label, 635/667 nm fluorescence, artefact control for SMM control protein annotation, profiling panel (AID 1118); conditions: BSA-A647 binding, fluorescence 635 nm, higher = more signal;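 note: score merges 667 nm emission intensity and signal-to-noise per printed compound spot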
# Chain of Albumin (Bos taurus) (P02769 whole entry, looked up): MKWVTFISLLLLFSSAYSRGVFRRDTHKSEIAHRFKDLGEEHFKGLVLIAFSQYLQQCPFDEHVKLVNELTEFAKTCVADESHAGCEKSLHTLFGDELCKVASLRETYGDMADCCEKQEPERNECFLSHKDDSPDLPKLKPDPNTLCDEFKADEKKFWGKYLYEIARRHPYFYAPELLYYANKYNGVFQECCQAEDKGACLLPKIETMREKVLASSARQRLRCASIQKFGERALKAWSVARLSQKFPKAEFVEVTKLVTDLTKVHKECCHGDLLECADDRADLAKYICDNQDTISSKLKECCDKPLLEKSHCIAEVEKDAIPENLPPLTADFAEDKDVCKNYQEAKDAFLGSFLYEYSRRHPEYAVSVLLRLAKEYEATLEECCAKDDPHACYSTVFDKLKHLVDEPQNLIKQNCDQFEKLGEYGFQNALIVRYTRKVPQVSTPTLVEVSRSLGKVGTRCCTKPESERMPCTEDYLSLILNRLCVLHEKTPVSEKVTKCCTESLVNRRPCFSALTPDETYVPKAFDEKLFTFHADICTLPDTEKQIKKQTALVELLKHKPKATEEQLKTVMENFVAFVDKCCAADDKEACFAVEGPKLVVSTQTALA
# [2] = probe aXIP binding to arrayed compounds – biochemical, NeuroSMM set, 635/667 nm fluorescence, primary screen (AID 1119); conditions: small-molecule microarray, higher = more signal, called active from +8 up or from −8 down;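 note: probe is the protein aXip251-270 applied at 1 µg/mL to compound-printed slides; binding of probe to printed compounds measured as 667 nm fluorescence plus signal to noise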
# [3] = probe aNOTCH3 binding on compound microarray – biochemical, small-molecule microarray, 635/667 nm fluorescence, primary screen (AID 1120); conditions: higher = more signal;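 note: probe is a biotin-tagged antibody raised against NOTCH3 rather than NOTCH3 protein; score merges spot fluorescence near 667 nm with spot signal to noise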
# [4] = probe aNOTCH2 binding on compound microarray – biochemical, small-molecule microarray, 635/667 nm fluorescence, primary screen (AID 1121); conditions: higher = more signal;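 note: score merges feature fluorescence read at 667 nm with its signal to noise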
# [5] = target: Carbonic anhydrase 2 (Homo sapiens) (UniProt P00918); test: compounds binding carbonic anhydrase 2 – biochemical, small-molecule microarray, Alexa647-labelled CAII, profiling panel (AID 1122); conditions: CAII-A647 binding fluorescence, higher = more signal
# [6] = COS7 lysate on small-molecule microarray, probe aHis, 635 nm (AID 1123); conditions: COS7 cell lysate, fluorescence, higher = more signal;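 note: z-score combines 667nm fluorescence intensity with signal-to-noise per printed compound spot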
# [7] = probe aLAP1 signal on lysate-treated microarray – cell lysate, small-molecule microarray, COS7 lysate, primary screen (AID 1124); conditions: probe aLAP1, fluorescence, higher = more signal;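 note: lysate comes from COS7 cells expressing LAP1 and is applied at 0.3 µg/mL; score merges spot fluorescence near 667 nm with signal-to-noise over triplicate slides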
# [8] = test system: Sam68 (KHDRBS1); test: compounds binding KHDRBS1 protein – biochemical, small-molecule microarray, 635 nm fluorescence, primary screen (AID 1125); conditions: higher = more signal;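 note: score merges 667 nm channel intensity with signal to noise over triplicate slides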
# [9] = test system: Chordin-like protein 2 (CHRDL2); test: compounds binding chordin-like 2 – biochemical, small-molecule microarray, 635 nm fluorescence, primary screen (AID 1126); conditions: fluorescence 635 nm, higher = more signal;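 note: printed compound slides probed with Chrdl2 protein at 4 µg/mL for 1 h at 4 C; score merges 667 nm emission intensity with signal to noise over three replicate slides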
# [10] = target: Concanavalin-A (Canavalia ensiformis) (UniProt P02866); test: compounds binding concanavalin A lectin – biochemical, small-molecule microarray, Alexa647 label, 635 nm, artefact control for SMM control protein annotation, primary screen (AID 1127); conditions: ConA-A647 binding fluorescence, higher = more signal;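 note: z combines 667 nm emission intensity with signal-to-noise across three replicate slides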
# Chain of Concanavalin-A (Canavalia ensiformis) (P02866 whole entry, looked up): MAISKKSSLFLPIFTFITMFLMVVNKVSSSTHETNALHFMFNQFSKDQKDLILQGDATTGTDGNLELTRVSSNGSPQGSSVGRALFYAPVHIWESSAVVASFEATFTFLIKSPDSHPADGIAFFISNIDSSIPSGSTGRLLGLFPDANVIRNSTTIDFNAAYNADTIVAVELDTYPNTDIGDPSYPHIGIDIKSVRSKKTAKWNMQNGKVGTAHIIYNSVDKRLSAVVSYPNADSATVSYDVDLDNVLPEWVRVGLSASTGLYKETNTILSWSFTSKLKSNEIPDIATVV
compound,measurement,setting,value
COCCOC(=O)N1C(=O)[C@@]2(c3cc(C#CCCO)ccc31)[C@H](c1ccc(OCCO)cc1)N1[C@H](c3ccccc3)[C@H](c3ccccc3)OC(=O)[C@H]1[C@@H]2C(=O)NC[C@H](O)c1ccccc1,composite z-score,[1],-0.525
same,composite Z-score,[2],0.463 (inactive)
same,composite z-score,[3],0.272
same,composite z-score,[4],-0.146
same,composite z-score,[5],0.484
same,composite z-score,[6],1.78
same,composite z-score,[7],0.54
same,composite z-score,[8],1.29
same,composite z-score,[9],0.716
same,composite z-score,[10],1.05
COCCOC(=O)N1C(=O)[C@@]2(c3cc(C#CCNC(N)=O)ccc31)[C@H](c1ccc(OCCO)cc1)N1[C@H](c3ccccc3)[C@H](c3ccccc3)OC(=O)[C@H]1[C@@H]2C(=O)N1CCCCCCC1,composite z-score,[1],-0.208
same,composite Z-score,[2],-0.333 (inactive)
same,composite z-score,[3],0.255
same,composite z-score,[4],-0.0059
same,composite z-score,[5],0.174
same,composite z-score,[6],0.043
same,composite z-score,[7],0.332
same,composite z-score,[8],0.82
same,composite z-score,[9],0.137
same,composite z-score,[10],0.669
CO[C@H]1COC(=O)CC=C[C@H](C)COC(=O)[C@@H](OCc2ccccc2)C=C[C@@H]1C,composite z-score,[1],-0.877
same,composite Z-score,[2],2.71 (inactive)
same,composite z-score,[3],-0.308
same,composite z-score,[4],-0.14
same,composite z-score,[5],-0.394
same,composite z-score,[6],-0.234
same,composite z-score,[7],0.0842
same,composite z-score,[8],0.379
same,composite z-score,[9],1.51
same,composite z-score,[10],-0.602
O=C1O[C@@H](c2ccccc2)[C@@H](c2ccccc2)N2[C@@H](c3ccc(O)cc3)[C@]3(C(=O)Nc4ccc(C#CC5(O)CCCCCC5)cc43)[C@@H](C(=O)Nc3nc4ccccc4s3)[C@H]12,composite z-score,[1],0.839
same,composite Z-score,[2],0.751 (inactive)
same,composite z-score,[3],0.173
same,composite z-score,[4],0.0943
same,composite z-score,[5],0.0181
same,composite z-score,[6],1.95
same,composite z-score,[7],0.807
same,composite z-score,[8],1.35
same,composite z-score,[9],0.896
same,composite z-score,[10],1.08
C=CCC(OC(C)=O)[C@@H]1[C@@H](N(Cc2cc3ccccc3o2)C(=O)Cc2ccc(F)cc2)c2cc(OCCCO)ccc2N1C(=O)c1ccc(-c2ccccc2)cc1 (stereo not given in full),composite z-score,[1],-0.182
same,composite Z-score,[2],-0.765 (inactive)
same,composite z-score,[3],-0.0881
same,composite z-score,[4],0.0017
same,composite z-score,[5],-0.309
same,composite z-score,[6],0.125
same,composite z-score,[7],-0.546
same,composite z-score,[8],-0.533
same,composite z-score,[9],-0.26
same,composite z-score,[10],-0.764
CC(c1ccccc1)C(O)C1C=CC2C(=O)N(C)C(=O)C2N1N(c1ccccc1)c1ccccc1 (stereo not given),composite z-score,[1],0.867
same,composite Z-score,[2],0.543 (inactive)
same,composite z-score,[3],0.207
same,composite z-score,[4],0.0605
same,composite z-score,[5],0.507
same,composite z-score,[6],1.57
same,composite z-score,[7],0.19
same,composite z-score,[8],0.431
same,composite z-score,[9],-0.852
same,composite z-score,[10],-0.597
O=C(CS)NCCCCCNC(=O)[C@H]1C[C@H]2C(=O)N[C@@H](Cc3ccccc3)C(=O)N2[C@H]1c1ccc(O)cc1,composite z-score,[1],0.237
same,composite Z-score,[2],-0.65 (inactive)
same,composite z-score,[3],0.114
same,composite z-score,[4],-0.0598
same,composite z-score,[5],0.436
same,composite z-score,[6],0.704
same,composite z-score,[7],0.393
same,composite z-score,[8],1.32
same,composite z-score,[9],0.905
same,composite z-score,[10],1.17
COc1ccc(CCN2C(=O)[C@@]3(c4ccc([N+](=O)[O-])cc4)CC(=O)N(CC45CC6CC(CC(C6)C4)C5)[C@@H]3c3ccc(CO)cc32)cc1,composite z-score,[1],-0.181
same,composite Z-score,[2],0.653 (inactive)
same,composite z-score,[3],0.323
same,composite z-score,[4],0.0437
same,composite z-score,[5],0.446
same,composite z-score,[6],1.38
same,composite z-score,[7],-0.415
same,composite z-score,[8],0.644
same,composite z-score,[9],0.569
same,composite z-score,[10],0.402
COC(=O)C[C@H]1O[C@]2(C(=O)N(Cc3ccccc3)c3ccc(I)cc32)[C@@H](C)[C@@H]1[Si](C)(C)c1ccc(OC)cc1,composite z-score,[1],0.298
same,composite Z-score,[2],0.167 (inactive)
same,composite z-score,[3],-0.185
same,composite z-score,[4],-0.0956
same,composite z-score,[5],-0.228
same,composite z-score,[6],-0.322
same,composite z-score,[7],-0.0227
same,composite z-score,[8],-0.879
same,composite z-score,[9],0.0477
same,composite z-score,[10],-0.0276
COc1cc2c(cc1OC)CN(C(=O)[C@@H]1[C@H]3C(=O)O[C@H](c4ccccc4)[C@H](c4ccccc4)N3[C@H](c3ccccc3OCCO)[C@@]13C(=O)Nc1ccccc13)CC2,composite z-score,[1],0.665
same,composite Z-score,[2],-0.316 (inactive)
same,composite z-score,[3],0.746
same,composite z-score,[4],-0.112
same,composite z-score,[5],0.609
same,composite z-score,[6],0.938
same,composite z-score,[7],1.31
same,composite z-score,[8],1.2
same,composite z-score,[9],0.182
same,composite z-score,[10],0.997
COCCOC(=O)N1C(=O)[C@@]2(c3cc(C#CC4=CCCCC4)ccc31)[C@H](C(=O)NC[C@H](O)c1ccccc1)[C@H]1C(=O)O[C@H](c3ccccc3)[C@H](c3ccccc3)N1[C@@H]2c1ccccc1OCCO,composite z-score,[1],0.648
same,composite Z-score,[2],0.155 (inactive)
same,composite z-score,[3],0.315
same,composite z-score,[4],-0.0311
same,composite z-score,[5],0.358
same,composite z-score,[6],1.11
same,composite z-score,[7],0.474
same,composite z-score,[8],1.3
same,composite z-score,[9],0.239
same,composite z-score,[10],1.09
C=CCc1cccc([C@@H]2[C@@H](C)CC[C@H]3C(=O)N4[C@H](c5cccc(CC=C)c5)[C@@H](C)CC[C@H]4C(=O)N23)c1,composite z-score,[1],0.593
same,composite Z-score,[2],0.576 (inactive)
same,composite z-score,[3],0.0827
same,composite z-score,[4],-0.0304
same,composite z-score,[5],0.244
same,composite z-score,[6],0.564
same,composite z-score,[7],0.035
same,composite z-score,[8],0.55
same,composite z-score,[9],0.977
same,composite z-score,[10],1.03
CO[C@H]1COC(=O)CC=C[C@H](C)[C@@H](OC)COC(=O)CC=C[C@@H]1C,composite z-score,[1],-0.683
same,composite Z-score,[2],0.142 (inactive)
same,composite z-score,[3],-0.155
same,composite z-score,[4],-0.14
same,composite z-score,[5],-0.782
same,composite z-score,[6],-0.702
same,composite z-score,[7],-0.36
same,composite z-score,[8],-0.294
same,composite z-score,[9],1.21
same,composite z-score,[10],-1.25
C=CCNC(=O)[C@@H]1[C@H]2C(=O)O[C@H](c3ccccc3)[C@H](c3ccccc3)N2[C@H](c2ccc(OCCO)cc2)[C@@]12C(=O)N(C(=O)OCCOC)c1ccc(C#CC3(O)CCCCCC3)cc12,composite z-score,[1],0.801
same,composite Z-score,[2],1.7 (inactive)
same,composite z-score,[3],0.353
same,composite z-score,[4],-0.0502
same,composite z-score,[5],0.572
same,composite z-score,[6],1.5
same,composite z-score,[7],0.568
same,composite z-score,[8],1.3
same,composite z-score,[9],-0.0335
same,composite z-score,[10],1.07
CO[C@H]1COC(=O)[C@H](C)NC(=O)CC=C[C@@H](C)[C@H](NS(=O)(=O)c2ccc(C)cc2)COC(=O)[C@@H](OCc2ccccc2)C=C[C@@H]1C,composite z-score,[1],0.228
same,composite Z-score,[2],0.0585 (inactive)
same,composite z-score,[3],-0.0932
same,composite z-score,[4],-0.154
same,composite z-score,[5],-0.367
same,composite z-score,[6],-0.959
same,composite z-score,[7],-0.659
same,composite z-score,[8],0.133
same,composite z-score,[9],1.03
same,composite z-score,[10],-0.333
COc1cc2c(cc1OC)CN(C(=O)[C@H]1[C@@H]3C(=O)O[C@@H](c4ccccc4)[C@@H](c4ccccc4)N3[C@@H](c3ccc(O)cc3)[C@]13C(=O)Nc1ccc(C#CC4(O)CCCCCC4)cc13)CC2,composite z-score,[1],0.693
same,composite Z-score,[2],1.04 (inactive)
same,composite z-score,[3],0.974
same,composite z-score,[4],0.286
same,composite z-score,[5],0.774
same,composite z-score,[6],3.61
same,composite z-score,[7],0.876
same,composite z-score,[8],1.29
same,composite z-score,[9],1.24
same,composite z-score,[10],1.13
